Compound activity as filed in PubChem.
Hits are enriched below; roughly 18% of the tested compounds scored in any of these assays.
HepG2 tox: HepG2 cytotoxicity, counter-screen for TGF-b inhibitors | HepG2 CAGA-GFP viability, ATP luminescence, 18 h | Potency, µM (highest dose often 46.1 µM), for inactives: top-dose activity change, negative = cytotoxicity, most hits filed as cytotoxic | 410,000 compounds, 0.76% hits; further: potency means the concentration at half of the fitted maximal effect
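CellTiter-Glo luminescence gave cytotoxicity after 18 hours at 37 degrees C. The cells were HepG2 CAGA-GFP in 1% FBS DMEM, stimulated with 500 pg/mL TGF-beta after compound addition. %Activity was normalised to no-cell wells (complete cell-killing) and DMSO (no toxicity), and curves were fitted and classified.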
TDP1 cell noCPT: qHTS for Inhibitors of human tyrosyl-DNA phosphodiesterase 1 (TDP1): qHTS in cells in absence of CPT. AID 686978, 2013. DT40 Tdp1-/- hTDP1 cells, no CPT, ATP luminescence, 48 h. Potency, µM (doses to about 46.2 µM), inactives show top-dose activity change, negative = growth inhibition, actives largely listed as inhibitors. 420,000 compounds, 15% hits; further: potency means the concentration at half of the fitted maximal effect; on the % scale 0 is the no-effect control and ±100 the full control effect; nearly all actives have a fitted effect of over 55% in size
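Seeded 400 DT40-hTDP1 cells/well (vehicle DMSO, no 20 nM CPT); pinned compounds; ≥48 hr at 37 °C; CellTiter-Glo luminescence as viability measure.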
TDP1 block: inhibitors of human tyrosyl-DNA phosphodiesterase TDP1. recombinant TDP1, AlphaScreen DNA substrate cleavage. Potency, µM (series often up to 130 µM), for the others: top-dose activity change, negative = inhibition, usual class: inhibitors. 350,000 compounds, 0.28% hits. AID 485290; further: potency means the concentration at half of the fitted maximal effect; on the % scale 0 is the no-effect control and ±100 the full control effect; nearly all actives have a fitted effect of over 40% in size
Target sequence (Q9NUW8 whole entry, looked up): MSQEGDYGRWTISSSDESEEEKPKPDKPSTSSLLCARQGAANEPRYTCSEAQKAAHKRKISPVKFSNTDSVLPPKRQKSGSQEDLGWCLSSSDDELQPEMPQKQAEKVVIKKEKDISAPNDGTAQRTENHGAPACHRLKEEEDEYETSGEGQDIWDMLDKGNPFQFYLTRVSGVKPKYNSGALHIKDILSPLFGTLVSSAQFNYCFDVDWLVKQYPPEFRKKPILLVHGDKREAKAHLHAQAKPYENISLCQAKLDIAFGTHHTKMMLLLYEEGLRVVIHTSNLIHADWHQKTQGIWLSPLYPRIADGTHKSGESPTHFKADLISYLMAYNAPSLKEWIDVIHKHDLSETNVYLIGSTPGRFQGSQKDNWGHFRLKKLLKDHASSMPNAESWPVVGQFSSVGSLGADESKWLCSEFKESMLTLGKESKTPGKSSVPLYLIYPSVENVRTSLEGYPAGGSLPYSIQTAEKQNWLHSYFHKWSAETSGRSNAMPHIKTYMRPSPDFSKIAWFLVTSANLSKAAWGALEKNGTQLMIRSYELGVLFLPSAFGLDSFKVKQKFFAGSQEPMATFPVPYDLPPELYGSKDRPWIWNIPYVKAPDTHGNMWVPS
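Tdp1 1 nM final; 15 min RT w/ cpd; substrate 15 nM, 5 min; beads 10 ug/ml, 10 min; AlphaScreen read. Neg ctrl: no enzyme.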
TDP1 cell CPT: growth inhibition of DT40 Tdp1-/-;hTDP1 cells with camptothecin (screen for TDP1 inhibitors). chicken DT40 Tdp1-/-;hTDP1 cells + 20 nM CPT, ATP luminescence, 48 h. Potency, µM (titrated, usually from 46.2 µM), for inactives: top-dose activity change, negative = growth inhibition, actives largely listed as inhibitors. 420,000 compounds, 12% hits. AID 686979; further: potency means the concentration at half of the fitted maximal effect; on the % scale 0 is the no-effect control and ±100 the full control effect; nearly all actives have a fitted effect of over 55% in size
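Chicken DT40 Tdp1-/- cells stably complemented with human TDP1 were seeded at 400 cells/well in medium containing 20 nM camptothecin, exposed to pin-transferred compounds, and grown at 37 °C for at least 48 hr. Viability was read as ATP luminescence.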
TGFb SMAD3 inh: inhibitors of TGF-b signaling | 410,000 compounds, 1.2% hits | HepG2 CAGA-GFP TGF-b/SMAD3 reporter, GFP fluorescence, 18 h; TGF-beta stimulated, 500 pg/mL final | Potency, µM (titrated, usually from 46.1 µM), for the others: at the highest dose activity, negative = inhibition, hits mostly inhibitors; further: potency means the concentration at half of the fitted maximal effect; on the % scale 0 is the no-effect control and ±100 the full control effect; nearly all actives have a fitted effect of over 65% in size
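HEPG2 CAGA-GFP, 1000 cells/well; 2 h settle, 37 C; cpd via pin tool; TGF-b 500 pg/mL final; 18 h, 37 C; GFP imaging ex488/em500-530; %Activity normalised to -TGF-b and +DMSO controls; CRC fit, curve class.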
IL-1B inflam inh: inhibitors of inflammasome signaling (IL-1 beta secretion). THP-1 LPS/ATP IL-1B secretion, AlphaLISA, 16 h; stronger effect = lower value. activity change, % at 57.5 µM. 360,000 compounds, 4.7% hits. AID 743279; in the data active means activity change below about -50%; inconclusive means mostly about -30% to -49%; further: on the % scale 0 is the no-effect control and ±100 the full control effect
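THP-1 cells pretreated 1 hr with compounds (up to 57.5 uM final), then stimulated with LPS (250 ng/mL final) plus ATP (1.25 mM final); secreted IL-1B measured by AlphaLISA after 16 hr, decreased signal indicating inhibition.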
* marks the source's active call; other numbers are inactive results; ? = inconclusive; · = not tested or not shown; [ ] = another dose, or the depositor's remark. Unless noted, the call rests on the fitted dose curve; in most records, active means well fitted curve in the direction sought with a large enough effect; inconclusive means small, poorly fitted or top-dose-only effect, or another doubt; inactive means no such curve, though single readings can be large; an effect the other way counts as inactive or inconclusive.

SMILES | HepG2 tox | TDP1 cell noCPT | TDP1 block | TDP1 cell CPT | TGFb SMAD3 inh | IL-1B inflam inh
O=C1CCCC/C=C\C[C@H](CC(=O)N(CCO)Cc2ccccc2)C(=O)NC[C@H](c2ccccc2)O1 | -6% | ? | 0% | ? | -10% | -7
COC(=O)c1c(NC(=O)CCNCc2ccco2)sc2c1CCC2 | -10% | ? | 0% | 23µM* | -9% | -51*
Cc1ccccc1NC(=O)Cc1nc(COC(=O)CCNS(=O)(=O)c2ccccc2)cs1 | -8% | -23% | 0% | 2% | 2% | 12
COc1ccc(N(C(=O)c2ccco2)S(=O)(=O)c2cc(OC)ccc2OC)cc1 | -4% | -35% | 9% | -14% | 2% | 25
COc1ccc(-c2csc(NC(=S)NC(=O)c3ccco3)n2)cc1 | -13% | 3% | 2% | -5% | -1% | 21
CC(C)=CCC/C(C)=C/CNC(=O)C[C@H]1C[C@H](C(=O)N2CCCCC2)[C@@]2(CCc3ccccc3)c3[nH]c4ccc(Cl)cc4c3CCN2C1=O | 0% | -4% | 0%[56.1 µM] | -7% | 0% | -4
CC(C)(C)OC(=O)NCc1ccc(CNC(=O)c2[nH]cnc2C(=O)N[C@@H](Cc2ccccc2)C(=O)OC(C)(C)C)cc1 | -16% | 21µM* | · | 18µM* | -36% | ?
O=C(CSc1ccc(F)cc1)Nc1ccccc1Br | 2% | 0% | -6% | 3% | -4% | 9
CCOc1cc(N2CCOCC2)c(OCC)cc1NC(=O)c1ccc(OC(C)C)cc1 | 2% | 21µM* | 8% | ? | -9% | 7
Cc1cc(OCC(=O)N(Cc2ccc(N(C)C)cc2)C2CCS(=O)(=O)C2)cc(C)c1Cl (stereo not given) | -24% | 18µM* | 8% | ? | ? | ·
COc1cccc(-n2nnnc2S(C)(=O)=O)c1 | -101% | 2.6µM* | -4% | 2.1µM* | ? | -92*
Cc1[nH]c(C)c(S(=O)(=O)NCc2ccco2)c1C(=O)N1CCCCC1 | 16% | 7% | 3% | -1% | 11% | 13
O=S(=O)(c1ccc2c(c1)OCCO2)N1CCN(S(=O)(=O)c2c(F)ccc(O)c2F)CC1 | · | · | -1% | · | · | ·
N=c1n(CCN2CCCC2)c2ccccc2n1CC(O)c1ccc(Cl)c(Cl)c1 (stereo not given) | -118% | 3.7µM* | 4% | 5.8µM* | ? | -22
Cc1ccc(-c2cccc(OC(=O)c3ccccc3F)c2)cc1 | 1% | -7% | 4% | -13% | 14% | -15
CCN1C(=O)[C@H]2[C@H]3[C@H](O)[C@H](O)C/C(=N/OC[C@@H](O)COCc4ccco4)[C@H]3CC[C@@H]2C1=O | · | · | 8%[21 µM] | · | · | ·
Cc1c(CN(C)C(=O)CSc2nc(-c3ccco3)cc(C(F)(F)F)n2)cnn1C | -12% | -13% | 6% | ? | ? | -12
Cc1ccc(C)c(NC(=S)N=Nc2c(O)n(C)c3ccc(S(=O)(=O)N4CCOCC4)cc23)c1 | -42% | 2.9µM* | 3% | 4.1µM* | ? | 7
CNC(=S)N1CCN(c2nc(-c3ccc(Cl)cc3)cs2)CC1 | -31% | 21µM* | · | ? | ? | -57*
COCCNc1nc(Nc2ccc(F)cc2)c2sccc2n1 | -4% | 12µM* | · | 18µM* | -17% | 59
CCOC(=O)Cc1csc(NC(=O)c2cc3c(s2)CCCC3)n1 | -40% | ? | 3% | ? | -16% | -3
